# Laboratory results taken from the supplement of paper PMC4466140.
# Key:
# Assay in all cases: SPOT peptide array binding signal intensity (averaged, normalized) (arbitrary units (background-subtracted, floor 0; scale differs between SH3 domains)); higher = stronger binding of the SH3 domain to the peptide
# AgAbp1 = target: AgAbp1
# Method: (§1)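 GST-tagged SH3 domains from S. cerevisiae (Sc), A. gossypii (Ag), C. albicans (Ca) and S. pombe (Sp) were incubated at 10 ug/ml overnight at 4 C on cellulose SPOT membranes carrying 292 synthetic 15-mer peptides mined from the S. cerevisiae proteome (cysteines replaced by serines). Binding was detected with anti-GST antibody, HRP secondary and chemiluminescence, quantified with Genespotter, and reported as normalized spot intensities averaged over biological replicates.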
# AgBbc1 = target: AgBbc1
# Method: as §1
# AgBem1-D1 = target: AgBem1-D1
# Method: as §1
# AgBzz1-D1 = target: AgBzz1-D1
# Method: as §1
# AgBzz1-D2 = target: AgBzz1-D2
# Method: as §1
# AgCyk3 = target: AgCyk3
# Method: as §1
# AgFus1 = target: AgFus1
# Method: as §1
# AgHof1 = target: AgHof1
# Method: as §1
# AgHse1 = target: AgHse1
# Method: as §1
# AgLsb1 = target: AgLsb1
# Method: as §1
# AgLsb4 = target: AgLsb4
# Method: as §1
# AgMyo5 = target: AgMyo5
# Method: as §1
# AgNbp2 = target: AgNbp2
# Method: as §1
# AgRvs167 = target: AgRvs167
# Method: as §1
# AgSho1 = target: AgSho1
# Method: as §1
# AgSla1-D1-D2 = target: AgSla1-D1-D2
# Method: as §1
# AgSla1-D3 = target: AgSla1-D3
# Method: as §1
# CaAbp1-D1 = target: CaAbp1-D1
# Method: as §1
# CaAbp1-D2 = target: CaAbp1-D2
# Method: as §1
# CaBbc1 = target: CaBbc1
# Method: as §1
# CaBem1-D1 = target: CaBem1-D1
# Method: as §1
# CaBzz1-D1 = target: CaBzz1-D1
# Method: as §1
# CaBzz1-D2 = target: CaBzz1-D2
# Method: as §1
# CaCyk3 = target: CaCyk3
# Method: as §1
# CaFus1 = target: CaFus1
# Method: as §1
# CaHof1 = target: CaHof1
# Method: as §1
# CaHse1 = target: CaHse1
# Method: as §1
# CaLsb1 = target: CaLsb1
# Method: as §1
# CaLsb4 = target: CaLsb4
# Method: as §1
# CaMyo5 = target: CaMyo5
# Method: as §1
# CaNbp2 = target: CaNbp2
# Method: as §1
# CaRvs167 = target: CaRvs167
# Method: as §1
# CaRvs167-3 = target: CaRvs167-3
# Method: as §1
# CaSho1 = target: CaSho1
# Method: as §1
# CaSla1-D1-D2 = target: CaSla1-D1-D2
# Method: as §1
# CaSla1-D3 = target: CaSla1-D3
# Method: as §1
# ScAbp1 = target: ScAbp1
# Method: as §1
# ScBbc1 = target: ScBbc1
# Method: as §1
# ScBem1-D1 = target: ScBem1-D1
# Method: as §1
# ScBzz1-D1 = target: ScBzz1-D1
# Method: as §1
# ScBzz1-D2 = target: ScBzz1-D2
# Method: as §1
# ScCyk3 = target: ScCyk3
# Method: as §1
# ScFus1 = target: ScFus1
# Method: as §1
# ScHof1 = target: ScHof1
# Method: as §1
# ScHse1 = target: ScHse1
# Method: as §1
# ScLsb1 = target: ScLsb1
# Method: as §1
# ScLsb2 = target: ScLsb2
# Method: as §1
# ScLsb3 = target: ScLsb3
# Method: as §1
# ScLsb4 = target: ScLsb4
# Method: as §1
# ScMyo3 = target: ScMyo3
# Method: as §1
# ScMyo5 = target: ScMyo5
# Method: as §1
# ScNbp2 = target: ScNbp2
# Method: as §1
# ScPex13 = target: ScPex13
# Method: as §1
# ScRvs167 = target: ScRvs167
# Method: as §1
# ScSho1 = target: ScSho1
# Method: as §1
# ScSla1-D1-D2 = target: ScSla1-D1-D2
# Method: as §1
# ScSla1-D3 = target: ScSla1-D3
# Method: as §1
# SpAbp1-D1 = target: SpAbp1-D1
# Method: as §1
# SpBbc1 = target: SpBbc1
# Method: as §1
# SpBzz1-D1 = target: SpBzz1-D1
# Method: as §1
# SpBzz1-D2 = target: SpBzz1-D2
# Method: as §1
# SpCyk3 = target: SpCyk3
# Method: as §1
# SpHof1 = target: SpHof1
# Method: as §1
# SpHof1-2 = target: SpHof1-2
# Method: as §1
# SpHof1-3 = target: SpHof1-3
# Method: as §1
# SpHse1 = target: SpHse1
# Method: as §1
# SpLsb1 = target: SpLsb1
# Method: as §1
# SpLsb4 = target: SpLsb4
# Method: as §1
# SpMyo1 = target: SpMyo1
# Method: as §1
# SpNbp2 = target: SpNbp2
# Method: as §1
# SpPex13 = target: SpPex13
# Method: as §1
# SpRvs167 = target: SpRvs167
# Method: as §1
# SpSla1-D1-D2 = target: SpSla1-D1-D2
# Method: as §1
# SpSla1-D3 = target: SpSla1-D3
# Method: as §1
binder,measurement,setting,value
RSRRSSFAYPQQVAI,SPOT peptide array binding signal intensity,AgAbp1,22
same,SPOT peptide array binding signal intensity,AgBbc1,64
same,SPOT peptide array binding signal intensity,AgBem1-D1,91.5
same,SPOT peptide array binding signal intensity,AgBzz1-D1,32
same,SPOT peptide array binding signal intensity,AgBzz1-D2,50.5
same,SPOT peptide array binding signal intensity,AgCyk3,1
same,SPOT peptide array binding signal intensity,AgFus1,200
same,SPOT peptide array binding signal intensity,AgHof1,33.5
same,SPOT peptide array binding signal intensity,AgHse1,254
same,SPOT peptide array binding signal intensity,AgLsb1,2.5
same,SPOT peptide array binding signal intensity,AgLsb4,39.5
same,SPOT peptide array binding signal intensity,AgMyo5,6.25
same,SPOT peptide array binding signal intensity,AgNbp2,39
same,SPOT peptide array binding signal intensity,AgRvs167,2.33
same,SPOT peptide array binding signal intensity,AgSho1,9
same,SPOT peptide array binding signal intensity,AgSla1-D1-D2,63.5
same,SPOT peptide array binding signal intensity,AgSla1-D3,4.5
same,SPOT peptide array binding signal intensity,CaAbp1-D1,170
same,SPOT peptide array binding signal intensity,CaAbp1-D2,152
same,SPOT peptide array binding signal intensity,CaBbc1,258
same,SPOT peptide array binding signal intensity,CaBem1-D1,20.5
same,SPOT peptide array binding signal intensity,CaBzz1-D1,84.5
same,SPOT peptide array binding signal intensity,CaBzz1-D2,102
same,SPOT peptide array binding signal intensity,CaCyk3,9
same,SPOT peptide array binding signal intensity,CaFus1,262
same,SPOT peptide array binding signal intensity,CaHof1,≤ 0
same,SPOT peptide array binding signal intensity,CaHse1,4.5
same,SPOT peptide array binding signal intensity,CaLsb1,1.5
same,SPOT peptide array binding signal intensity,CaLsb4,70.5
same,SPOT peptide array binding signal intensity,CaMyo5,7.25
same,SPOT peptide array binding signal intensity,CaNbp2,130
same,SPOT peptide array binding signal intensity,CaRvs167,5.67
same,SPOT peptide array binding signal intensity,CaRvs167-3,13.5
same,SPOT peptide array binding signal intensity,CaSho1,66.5
same,SPOT peptide array binding signal intensity,CaSla1-D1-D2,55
same,SPOT peptide array binding signal intensity,CaSla1-D3,2.25
same,SPOT peptide array binding signal intensity,ScAbp1,27.5
same,SPOT peptide array binding signal intensity,ScBbc1,24.5
same,SPOT peptide array binding signal intensity,ScBem1-D1,79.5
same,SPOT peptide array binding signal intensity,ScBzz1-D1,37
same,SPOT peptide array binding signal intensity,ScBzz1-D2,28
same,SPOT peptide array binding signal intensity,ScCyk3,69
same,SPOT peptide array binding signal intensity,ScFus1,157
same,SPOT peptide array binding signal intensity,ScHof1,0.5
same,SPOT peptide array binding signal intensity,ScHse1,644
same,SPOT peptide array binding signal intensity,ScLsb1,1
same,SPOT peptide array binding signal intensity,ScLsb2,7.5
same,SPOT peptide array binding signal intensity,ScLsb3,59
same,SPOT peptide array binding signal intensity,ScLsb4,24.5
same,SPOT peptide array binding signal intensity,ScMyo3,3.5
same,SPOT peptide array binding signal intensity,ScMyo5,8.5
same,SPOT peptide array binding signal intensity,ScNbp2,141
same,SPOT peptide array binding signal intensity,ScPex13,10
same,SPOT peptide array binding signal intensity,ScRvs167,8.33
same,SPOT peptide array binding signal intensity,ScSho1,304
same,SPOT peptide array binding signal intensity,ScSla1-D1-D2,339
same,SPOT peptide array binding signal intensity,ScSla1-D3,20.2
same,SPOT peptide array binding signal intensity,SpAbp1-D1,36
same,SPOT peptide array binding signal intensity,SpBbc1,3.5
same,SPOT peptide array binding signal intensity,SpBzz1-D1,169
same,SPOT peptide array binding signal intensity,SpBzz1-D2,≤ 0
same,SPOT peptide array binding signal intensity,SpCyk3,1.5
same,SPOT peptide array binding signal intensity,SpHof1,93.5
same,SPOT peptide array binding signal intensity,SpHof1-2,13
same,SPOT peptide array binding signal intensity,SpHof1-3,203
same,SPOT peptide array binding signal intensity,SpHse1,168
same,SPOT peptide array binding signal intensity,SpLsb1,7.75
same,SPOT peptide array binding signal intensity,SpLsb4,59
same,SPOT peptide array binding signal intensity,SpMyo1,6.75
same,SPOT peptide array binding signal intensity,SpNbp2,91
same,SPOT peptide array binding signal intensity,SpPex13,17
same,SPOT peptide array binding signal intensity,SpRvs167,8.83
same,SPOT peptide array binding signal intensity,SpSla1-D1-D2,3
same,SPOT peptide array binding signal intensity,SpSla1-D3,10
RKRRTHLRLPLIRSN,SPOT peptide array binding signal intensity,SpBzz1-D2,≤ 0
same,SPOT peptide array binding signal intensity,SpCyk3,2
same,SPOT peptide array binding signal intensity,SpHof1,299
same,SPOT peptide array binding signal intensity,SpHof1-2,9
same,SPOT peptide array binding signal intensity,SpHof1-3,1060
same,SPOT peptide array binding signal intensity,SpHse1,622
same,SPOT peptide array binding signal intensity,SpLsb1,0.5
same,SPOT peptide array binding signal intensity,SpLsb4,260
same,SPOT peptide array binding signal intensity,SpMyo1,9
same,SPOT peptide array binding signal intensity,SpNbp2,350
same,SPOT peptide array binding signal intensity,SpPex13,13
same,SPOT peptide array binding signal intensity,SpRvs167,9.33
same,SPOT peptide array binding signal intensity,SpSla1-D1-D2,≤ 0
same,SPOT peptide array binding signal intensity,SpSla1-D3,≤ 0
